CYP2C9 inh: inhibitors of human CYP2C9; inhibition, % at 5 µM; AID 777; actives 20% (n = 96,000); CYP2C9 Supersomes, luciferin-H conversion, luminescence; P11712;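 active = blocking of liver enzyme CYP2C9 beyond about 50% at 5 µM, limit read from the data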
PostGolgi ctrl: yeast control strain growth, post-Golgi counter-screen | efflux-deficient yeast background strain, growth absorbance A615, 16 h | inhibition, % at 10 µM | actives 5% (n = 98,000)
CYP2C19 activ: increases human CYP2C19 enzyme activity | AID 1025 | 96,000 tested, under 10 active | P33261 | recombinant CYP2C19, luciferin-H EGE luminescence; stronger effect = higher value; 0 = fully inhibited enzyme, 1 = untreated enzyme | activation factor at 5 µM;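 active = activation factor of at least 2 at 5 µM in the primary screen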;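 also: 0 = wells with 2.5 mM tranylcypromine and 1 = vehicle-only wells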
Target sequence (P33261 whole entry, looked up): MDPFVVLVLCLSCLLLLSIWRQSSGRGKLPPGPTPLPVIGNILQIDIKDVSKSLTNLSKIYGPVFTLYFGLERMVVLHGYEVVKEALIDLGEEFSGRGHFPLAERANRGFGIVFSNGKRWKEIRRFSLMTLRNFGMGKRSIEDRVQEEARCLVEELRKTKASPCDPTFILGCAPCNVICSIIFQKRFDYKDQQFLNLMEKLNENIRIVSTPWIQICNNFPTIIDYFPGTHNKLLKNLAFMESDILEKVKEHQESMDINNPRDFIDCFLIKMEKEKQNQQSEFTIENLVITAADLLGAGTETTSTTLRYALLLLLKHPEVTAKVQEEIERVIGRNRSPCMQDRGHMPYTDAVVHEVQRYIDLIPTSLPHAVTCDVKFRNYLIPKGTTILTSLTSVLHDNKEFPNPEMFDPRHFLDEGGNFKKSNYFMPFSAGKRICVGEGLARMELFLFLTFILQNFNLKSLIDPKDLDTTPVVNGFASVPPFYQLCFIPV
PostGolgi yeast: growth inhibition of a yeast mutant, post-Golgi transport screen | post-Golgi transport phenotypic cell assay | inhibition, % at 10 µM | actives 0.9% (n = 98,000);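 also: yeast cells grown in 1536-well plates; yeast grown about 18 h at 30C before absorbance read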
CYP2C9 activ: CYP2C9 (human) activation; actives 1.4% (n = 96,000); recombinant CYP2C9, luciferin-H conversion, luminescence; stronger effect = higher value; factor 1 = untreated enzyme, 0 = blocked; AID 1024; activation factor at 5 µM; P11712;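 active = activation factor of 2 or more for CYP2C9 at a 5 µM dose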;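 also: 0 = sulfaphenazole-blocked wells and 1 = vehicle-only wells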
CYP2C19 inhib: inhibitors of human CYP2C19; P33261; CYP2C19 Supersomes, luciferin-H EGE luminescence, 30 min; inhibition, % at 5 µM; actives 21% (n = 96,000); AID 778;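 active = CYP2C19 inhibition above a set limit at 5 µM in the primary screen, cut at about 50% in these data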;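 also: plate controls were negative control wells for no effect and 2.5 mM tranylcypromine positive control for full effect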
Numbers without * were called inactive; . = no result given. In the library only some 32% were active in any assay of this set; here they are far more common. Rule as the data show it, unless noted: active = inhibition above about 30%; inactive = the rest.

SMILES	CYP2C9 inh	PostGolgi ctrl	CYP2C19 activ	PostGolgi yeast	CYP2C9 activ	CYP2C19 inhib
O=C(c1ccco1)N1CCN(C(c2cccs2)c2nnnn2C2CCCC2)CC1 (stereo not drawn)	68*	16	0.5	-13	0.3	55*
COc1ccc(NC(=O)c2c(C(F)(F)F)nn(C)c2SCc2ccccc2Cl)cc1	87*	23	0.8	8	0.1	24
COc1ccc(C2Nc3ccccc3C(=O)N2c2ccc(C)cc2)cc1Cn1cc([N+](=O)[O-])cn1 (stereo not drawn)	90*	7	0.5	-18	0.1	46
CC(CC1CC(C)(C)OC1=O)C(=O)Nc1nncs1 (stereo not drawn)	-7	2	0.8	0	1.1	18
COCCNC(=O)COc1ccccc1Cl	-5	-7	0.7	-6	1	27
O=c1c(-c2ccc(F)cc2)coc2c3c(ccc12)OCCO3	4	-1	0.9	-3	1	12
CCc1ccc(N(CC(=O)NC2CCCC2)S(=O)(=O)c2c(C)noc2C)cc1	64*	12	0.9	-10	0.4	7
COCCNC(=O)CN(c1cc(C(F)(F)F)ccc1Cl)S(C)(=O)=O	-18	7	0.4	0	1.2	58*
CCOc1ccc(/C(O)=C2/C(=O)C(=O)N(c3nc(C)c(C)s3)C2c2ccco2)cc1 (stereo not drawn)	81*	30	0.5	1	0.2	46
Cc1ccc(C(=O)Nc2ccc3cn[nH]c3c2)cc1S(=O)(=O)N1CCCCC1	92*	5	1.1	6	0.1	-8
O=C1CC(C(=O)N(c2cccc(F)c2)C(C(=O)NC2CCCC2)c2ccccn2)CS1 (stereo not drawn)	-2	37*	0.9	4	1	6
CCN(CC)S(=O)(=O)c1ccc(NC(=O)CSc2nnc(-c3cccc(OC)c3)n2C)cc1	52*	22	0.8	2	0.5	23
CCOC(=O)c1[nH]nc(-c2cc(CC)c(O)cc2O)c1-c1cscn1	34	9	0.6	10	0.7	42
C=CCN=C(NC#N)SCC(=O)c1cccc(OC)c1	-26	10	0.1	22	1.3	95*
Cc1ccc(-n2c(CSc3nc(C)cc(C)n3)nnc2SCC(=O)N2CCCC2)cc1	3	11	1	4	1	-4
CCOc1ccc(-c2nnc(-c3ccncc3)o2)cc1	44	23	0	10	0.6	99*
COc1ccc(C(=O)Nc2cc(C(=O)c3ccccc3)c(C)oc2=O)cc1	14	0	1	-4	0.9	0
Cc1cc(C)n2nc(SCC(=O)N/N=C/c3ccc(F)cc3)nc2n1	-3	16	0.8	-9	1	25
CCCCCOC(=O)C1=C(C)Nc2nnnn2C1c1ccccc1Cl (stereo not drawn)	8	48*	1	46*	0.9	4
COc1ccccc1N1CCN(C(=O)C(=O)N/N=C/c2cccc(O)c2)CC1	17	26	0.9	4	0.8	14
Cc1cc(C)c2nc(SC(C)C#N)cc(C)c2c1 (stereo not drawn)	-19	10	1	-1	1.2	-4
O=C1/C(=C/c2cccnc2)Sc2ccccc21	66*	2	0.2	-3	0.3	78*
Cc1sc2nc(SCC(=O)N3CCOCC3)[nH]c(=O)c2c1C	3	-9	0.9	6	1	7
Cc1csc(SCCn2c(N3CCN(c4ccccc4)CC3)nc3c2c(=O)[nH]c(=O)n3C)n1	52*	7	0.5	7	0.5	49
COCCNC(=O)c1cn(C)c2ccc(S(=O)(=O)N(C)C3CCCCC3)cc2c1=O	32	30*	0.9	-15	0.7	8
SMILES	CYP2C9 inh	PostGolgi ctrl	CYP2C19 activ	PostGolgi yeast	CYP2C9 activ	CYP2C19 inhib
O=C(Nc1ccc(Br)cc1)c1cccnc1N1CCCCC1	86*	32*	0.6	-3	0.1	37
COc1cccc(C(=O)Cn2c(=O)n(CC3CCCO3)c(=O)c3ccccc32)c1 (stereo not drawn)	42	22	0.8	-3	0.6	19
Cc1ccc(S(=O)(=O)C(C#N)c2nc3ccccc3nc2N2CCCCC2)cc1 (stereo not drawn)	7	.	0.8	.	0.9	17
O=C(Cc1ncc(C(F)(F)F)cc1Cl)N1CCN(c2cccc(Cl)c2)CC1	-60	28	0.2	3	1.6	84*
COc1ccc(-c2nn3c(C4CCCCC4)nnc3s2)cc1OC	64*	24	0.3	6	0.4	74*
C/C(Sc1nnc(Cc2ccccc2)o1)=C(/O)c1ccccc1	68*	3	0.4	0	0.3	61*
O=C(Nc1ccc(OCC(=O)N2CCC(Cc3ccccc3)CC2)cc1)c1ccco1	87*	19	0.1	0	0.1	95*
COc1ccc(N=C2S/C(=C\c3ccc(C)s3)C(=O)N2CC(C)C)cc1	28	12	0.9	-3	0.7	6
C=CCn1c(SCc2ccc(F)cc2)nc2c1c(=O)[nH]c(=O)n2C	46	4	0.4	-4	0.5	58*
COc1cc2c(cc1OC)CN(C(=O)COc1ccc(C)c(C)c1)CC2	62*	9	0.3	4	0.4	72*
C=CCNC(=O)C(C#N)c1nc2ccccc2nc1N1CCN(Cc2ccccc2)CC1 (stereo not drawn)	9	0	1	15	0.9	4
O=C(Nc1ccc2c(c1)OCCO2)c1cc(-c2ccccc2)nc2ccccc12	44	6	0.8	17	0.6	24
COC(=O)c1ccc2c(=O)n(CCCCCC(=O)NCc3ccc4c(c3)OCO4)c(=O)[nH]c2c1	52*	1	0.8	-6	0.5	23
Cc1sc2ncn(CCC(=O)O)c(=O)c2c1C	-215	2	0.8	-2	3.2*	24
COc1cccc(C(=O)NC(=S)Nc2ccc3c4c(cccc24)CC3)c1	-97	2	1	1	2*	-2
O=C1C2ON(c3ccccc3)C(c3ccccc3F)C2C(=O)N1c1ccccc1 (stereo not drawn)	10	1	1.1	4	0.9	-7
CCOC(=O)c1sc(NC(=O)CSc2ccccn2)c(C#N)c1C	-8	7	1.1	-12	1.1	-12
O=c1c2ccccc2nc(-c2ccccc2)n1CCN1CCOCC1	12	23	0.7	-1	0.9	26
COc1ccc(CCNC(=O)C2CC(c3c(Cl)cccc3Cl)=NO2)cc1 (stereo not drawn)	33	9	0.5	3	0.7	48
Cc1ccc(SCCC(=O)NCC2CCCO2)cc1 (stereo not drawn)	7	-1	0.7	0	0.9	27
CS(=O)(=O)N1CCN(C(=O)c2ccccc2F)CC1	-9	0	0.4	0	1.1	57*
CCOc1ccc(C2=Nn3c(nnc3-c3ccc(OC)cc3)SC2)cc1	11	19	1	2	0.9	-1
CSc1nc(-c2ccccc2)nn1S(=O)(=O)c1ccc(Cl)cc1	-35	0	1	-7	1.3	-5
CCn1c(CCNC(=O)c2ccc(F)cc2)nc2ccccc21	-230	0	0.1	1	3.3*	95*

High-throughput results from PubChem.
